Bioassay records (PubChem)
VACV Venus inh = qHTS for Stage-Specific Inhibitors of Vaccinia Orthopoxvirus: Venus Reporter Primary qHTS | Vaccinia virus Venus reporter expression, fluorescence | Potency, µM (doses to about 36.5 µM), for the others: top-dose activity change, negative = inhibition, most hits filed as inhibitors | 330,000 tested, 0.46% active; calls by dose curve; tested in A549 cells; further: potency means the concentration at half of the fitted maximal effect; nearly all actives have a fitted effect of over 30% in size
Lassa entry inh = qHTS for Inhibitors of binding or entry into cells for Lassa Virus | Lassa virus pseudotype entry inhibition, cell reporter | Potency, µM (highest dose often 37.9 µM), for inactives: top-dose activity change, negative = inhibition, actives largely listed as inhibitors | 300,000 tested, 1.2% active; calls by dose curve; tested in HEK293 cells; further: potency means the concentration at half of the fitted maximal effect; nearly all actives have a fitted effect of over 50% in size
MARV entry inh = qHTS for inhibitors of binding or entry into cells for Marburg Virus; Marburg virus pseudotyped entry inhibition, cell reporter; AID 540276, 2011; Potency, µM (series often up to 37.8 µM), without a hit: at the highest dose activity change, negative = inhibition, usual class: inhibitors; 300,000 tested, 1.8% active; calls by dose curve; tested in HEK293 cells; further: potency means the concentration at half of the fitted maximal effect
HCV inh = qHTS Assay for Inhibitors of Hepatitis C Virus (HCV); Huh7.5.1 HCVcc-Cre infection, luciferase reporter, 44 h; Potency, µM (titrated, usually from 41.8 µM), without a hit: at the top dose activity change, negative = inhibition, most hits filed as inhibitors; 340,000 tested, 3.4% active; AID 651820, 2012; active means well fitted inhibition curve with a large enough effect; inconclusive means small, poorly fitted or top-dose-only effect, or another doubt; inactive means no such curve, though single readings can be large or run the other way; further: potency means the concentration at half of the fitted maximal effect
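Reporter virus HCVcc-Cre (~0.5 moi) infects cells exposed to compound; seeding density 1,000 cells/well with 4 h settling beforehand. Luminescence, 15 sec read, taken 44 h post-infection following a 15 min RT substrate incubation.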
Vaccinia mCherry = qHTS for Stage-Specific Inhibitors of Vaccinia Orthopoxvirus: mCherry Reporter Primary qHTS; 310,000 tested, 0.63% active; Vaccinia virus mCherry reporter infection, fluorescence; AID 720579, 2013; Potency, µM (titrated, usually from 36.5 µM), without a hit: at the top dose activity change, negative = inhibition, usual class: inhibitors; calls by dose curve; tested in A549 cells; further: potency means the concentration at half of the fitted maximal effect; nearly all actives have a fitted effect of over 35% in size
HCMV antiviral = qHTS Assay for inhibitors of the human cytomegalovirus (HCMV) | HFF cells, HCMV-luciferase reporter, 72 h; stronger effect = lower value | activity change, negative = inhibition, % at 57.5 µM | 410,000 tested, 4.5% active; in the data active means activity change below about -60%; inconclusive means no clear call, values can overlap the other calls; inactive means above about -39%
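Two-dose cell screen: HFF monolayers treated with compounds and infected with luciferase-expressing HCMV at 1 PFU/cell, 72 h at 37C, then lysed for luciferase measurement.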
An asterisk follows results filed as active; i = inactive; ? = inconclusive; . = no result shown; [ ] = another dose, or the depositor's remark. Hits are enriched below; roughly 7.8% of the tested compounds scored in any of these assays. On the % scale 0 is the no-effect control and ±100 the full control effect.

SMILES	VACV Venus inh	Lassa entry inh	MARV entry inh	HCV inh	Vaccinia mCherry	HCMV antiviral
CCN(CC)CC(O)CN1CCCCc2nc(C)c(C)cc21 (stereo not drawn)	.	.	-8.4%[14.2 µM]	.	.	.
COc1ccc(Br)cc1/C=N/Nc1cccc(C(=O)O)c1	0.5%	19.5%	19.0%	17.6%	-23.7%	79.2
c1ccc(C2(NC3=NCCO3)CCCCC2)cc1	3.98µM*	.	.	.	?	-37.9
O=C(Cc1cccs1)N/N=C\c1ccc([N+](=O)[O-])s1	?	.	.	?	?	-9.6
O=C(CN(c1cccc([N+](=O)[O-])c1)S(=O)(=O)c1ccccc1)N(Cc1ccccc1)Cc1ccccc1	-7.2%	?	?	3.3%	i	-62.1*
CC(C)(C)c1cc(NCc2ccccn2)n2ncc(-c3ccccc3)c2n1	-3.3%[7.34 µM]	?	?	12.6µM*	-3.4%[7.34 µM]	-6.5
CCOc1ccc(Br)cc1S(=O)(=O)NC1=NCCCCC1	-10.9%	13.9%	?	-6.7%	-15.4%	-63.8*
CCNC(=O)CCSc1nnc(-c2ccc(O)cc2)o1	5.4%	2.6%[46.1 µM]	9.5%[46.1 µM]	.	3.0%	26.7
COc1ccc(NC(=O)C2CCC(C(C)(C)C)CC2)cc1S(=O)(=O)N1CCCCC1 (stereo not drawn)	?	?	11.2µM*	-29.3%	-18.8%	-85.9*
Cc1ccc(S(=O)(=O)N2CCOCC2)cc1NC(=O)c1cc2ccccc2oc1=O	-9.0%	7.2%[46.1 µM]	11.6%[46.1 µM]	8.4%	-11.4%	-101.4*
CCN(CC)CCCNc1nc2ccccc2c2nc(-c3ccncc3)nn12	11.2µM*	?	7.94µM*	?	?	?
COc1ccccc1C(CNc1ccc(S(=O)(=O)N2CCCC2)cc1[N+](=O)[O-])N(C)C (stereo not drawn)	10µM*	-19.2%	?	-21.9%	8.91µM*	?
OC(c1cccnc1)c1ccc2c(c1)CN(Cc1cn(-c3ccccc3)nc1-c1ccccc1)CCO2 (stereo not drawn)	4.3%	.	.	.	-13.0%	.
CCOC(=O)N1CCN(S(=O)(=O)c2ccc(C)cc2)C1c1ccccc1 (stereo not drawn)	1.7%	-8.9%	-16.6%[46.1 µM]	-58.2%	-10.1%	16.8
CC(=O)Nc1ccc(NC(=O)C2CCCN(C(=O)c3ccc(Cl)cc3)C2)cc1 (stereo not drawn)	-8.9%	.	-10.3%[46.1 µM]	21.2%	-20.3%	-11.5
C=CCn1c(SCC(=O)Nc2cccnc2Cl)nnc1-c1ccc(Cl)cc1	-22.9%	-29.9%	-0.1%	-4.4%	-2.8%	-36.7
Cn1cccc1/C=N/n1c(-c2ccc(C(C)(C)C)cc2)n[nH]c1=S	-12.0%	10µM*	?	?	.	?
COc1ccccc1N1CCN(C2CCN(C(=O)c3ccc(F)cc3)CC2)CC1	-12.9%	-10.9%	1.6%	9.2%	-12.0%	-15.5
O=C(Nc1ccc(-c2nc3cccnc3s2)cc1)c1cccnc1Cl	-26.8%	3.55µM*	?	6.31µM*	10.6%	87.0
CCc1ccc(NC(=S)NC2CC3CCCC(C2)N3Cc2cccs2)cc1 (stereo not drawn)	-23.6%	?	?	7.94µM*	?	-31.4
Cc1cccc(-c2noc(-c3ccc(N4CCOCC4)c([N+](=O)[O-])c3)n2)c1	1.5%	2.6%[46.1 µM]	?	.	-12.6%	-22.7
CCn1c(SCC(=O)c2cccs2)nnc1-c1cccs1	-1.9%	?	22.9%	17.8%	-12.9%	41.9
NC(=O)c1nnn(Cc2cc(Cl)c(C(=O)c3ccc(Cl)cc3)c(Cl)c2)c1N	-16.8%	.	.	.	-27.8%	-91.2*
CCCCc1nnc2c(N(C)S(=O)(=O)c3ccc(C)cc3)nc3ccccc3n12	-14.3%	26.4%	3.8%[46.1 µM]	7.9%	i	21.3
CCn1cc(C(=O)NCc2ccccc2)c(=O)c2cc(F)c(N3CCN(C(=O)c4ccco4)CC3)cc21	?	?	?	11.2µM*	.	-82.3*
O=C(c1cccc(Cl)c1)N1CCC(=O)N(C(COCc2ccccc2)Cc2ccccc2)CC1 (stereo not drawn)	-26.1%	4.61µM*	?	-23.2%	-21.4%	14.1
